Shown is part of a subset that was picked to be rich in hits.
RXFP1 ag – qHTS Assay for Agonists of the Relaxin Receptor RXFP1. Relaxin receptor 1 (Homo sapiens), Q9HBX9. Potency, µM (titrated, usually from 57.5 µM), inactives show at the highest dose activation, hits mostly activators. HEK293T-RXFP1 cAMP TR-FRET, 30 min; response scale: percent of porcine relaxin response, buffer zero. 0.3% of 370,000 active; also: potency is read from the fitted curve at half-maximal effect; % is scaled to controls: 0 for no effect and ±100 for the full control effect; nearly all actives have a fitted effect of over 60% in size
Target sequence (Q9HBX9 whole entry, looked up): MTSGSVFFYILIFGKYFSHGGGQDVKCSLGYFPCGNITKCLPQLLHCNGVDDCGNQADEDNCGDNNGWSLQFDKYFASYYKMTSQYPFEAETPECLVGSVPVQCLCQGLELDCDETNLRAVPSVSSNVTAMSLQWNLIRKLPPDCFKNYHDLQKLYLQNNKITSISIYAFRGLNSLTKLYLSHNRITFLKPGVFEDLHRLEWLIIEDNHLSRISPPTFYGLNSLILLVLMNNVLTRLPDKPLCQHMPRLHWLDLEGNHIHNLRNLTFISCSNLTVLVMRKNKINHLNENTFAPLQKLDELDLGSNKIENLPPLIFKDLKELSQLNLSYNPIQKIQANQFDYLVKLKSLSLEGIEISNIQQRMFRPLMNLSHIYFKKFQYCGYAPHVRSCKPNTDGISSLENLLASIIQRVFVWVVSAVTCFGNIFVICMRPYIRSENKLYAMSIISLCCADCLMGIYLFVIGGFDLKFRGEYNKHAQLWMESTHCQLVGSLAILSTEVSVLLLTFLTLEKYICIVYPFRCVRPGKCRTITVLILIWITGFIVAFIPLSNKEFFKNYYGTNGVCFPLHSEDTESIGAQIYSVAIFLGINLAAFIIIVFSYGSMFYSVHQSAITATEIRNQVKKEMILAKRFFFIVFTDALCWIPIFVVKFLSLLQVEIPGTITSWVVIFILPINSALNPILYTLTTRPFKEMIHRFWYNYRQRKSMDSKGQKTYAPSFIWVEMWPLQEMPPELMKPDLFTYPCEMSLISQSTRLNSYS
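cAMP rise read by TR-FRET after 30 min, 37C compound exposure (up to 58 uM) in RXFP1-transfected HEK293 cells with Ro 20174 present. EC50 from Hill-equation fits, with 29 nM porcine relaxin as 100% and buffer as basal.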
PTHR1 ag – qHTS for PTHR1 Agonists: Primary Screen | HEK293 GP2 PTHR1 cells, GloSensor cAMP luminescence, 1 h | Potency, µM (highest dose often 115 µM), for the others: at the highest dose activation, usual class: activators | 0.075% of 410,000 active | AID 743266, 2014; also: potency is read from the fitted curve at half-maximal effect; nearly all actives have a fitted effect of over 55% in size
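HEK-293-derived GP2 cells expressing PTHR1 and a GloSensor cAMP reporter, 3,000/well, plated overnight, given luciferin plus IBMX (each 0.5 mM as added) for 1 h at 37 °C, then compound for 1 h at 37 °C. Luminescence was read after 15 min at room temperature.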
NPSR antag – qHTS Assay for Antagonists of the Neuropeptide S Receptor: cAMP Signal Transduction; 1% of 220,000 active; CHO-NPSR cells, cAMP TR-FRET, antagonist mode; Potency, µM (titrated, usually from 38.3 µM), inactives show at the highest dose activity change, negative = inhibition, most hits filed as inhibitors; Q6W5P4; AID 1461, 2008; also: potency is read from the fitted curve at half-maximal effect; % is scaled to controls: 0 for no effect and ±100 for the full control effect; nearly all actives have a fitted effect of over 50% in size
TCR act – Activators of T cell receptors: qHTS campaign | primary human leukocytes, anti-CD3, IL-2 HTRF, 48 h | Potency, µM (series often up to 9.22 µM), without a hit: top-dose activation of IL-2 secretion, usual class: activators | 330,000 tested, under 10 active | AID 504894, 2011; also: % of control where 0% means no effect
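HTRF read-out of IL-2 secretion: europium cryptate donor excited at 320nm, d2 acceptor emission at 665nm. Cells were primary human leukocytes incubated 48 hr with compounds and a-CD3 beads, supplying TCR signal only.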
TSHR antagonist – Antagonists of the Thyroid Stimulating Hormone Receptor: HTS campaign | Thyrotropin receptor (Homo sapiens), P16473 | TSHR-expressing cells, TSH-stimulated cAMP HTRF, 2 h; active compounds read low | activity change, negative = inhibition, % at 11.5 µM | 0.2% of 330,000 active | AID 504810, 2011;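 active = activity change below a set negative limit, meaning inhibition stronger than a set level, cut at about -70% in these data; inconclusive = activity change between two set negative limits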; also: % is scaled to controls: 0 for no effect and ±100 for the full control effect
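TSHR-expressing cells, 200/well, pre-treated with compound, then stimulated with EC80 TSH (4nM final) for 2 hours at 37 deg C. cAMP measured by competitive HTRF: anti-cAMP cryptate antibody in lysis buffer plus cAMP-d2, read after 30 minutes at room temperature.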
RXFP1 antagonist – qHTS Assay for Antagonists of the Relaxin Receptor RXFP1 | Relaxin receptor 1 (Homo sapiens), Q9HBX9 | HEK293-RXFP1, relaxin-stimulated cAMP HTRF, 30 min; active compounds read low | activity change, negative = inhibition, % at 57.5 µM | 0.59% of 350,000 active;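 active = activity change of -60% or lower, but not beyond a set lower limit; inconclusive = change between -60% and -40%, or beyond the set limit; inactive = change above -40%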; also: % is scaled to controls: 0 for no effect and ±100 for the full control effect
Active calls of the source: *; [ ] = remark or other dose. Unless noted, calls follow the shape of the dose curve; as a rule, active = well fitted curve in the direction sought with a large enough effect; inconclusive = small, poorly fitted or top-dose-only effect, or another doubt; inactive = no such curve, though single readings can be large; an effect the other way counts as inactive or inconclusive.

Results for CCN(CC)CCCC(C)Nc1c2ccc(Cl)cc2nc2ccc(OC)cc12 (centres undefined) ?
RXFP1 ag: 3%; NPSR antag: 10µM*; TSHR antagonist: -27; RXFP1 antagonist: 9

Results for CCCCc1ccc(NC(=O)CSc2nc(=O)n(CCN(C)C)c3c2CCC3)cc1 ?
RXFP1 ag: 0%; PTHR1 ag: -33%; TSHR antagonist: 4; RXFP1 antagonist: -85*

What do the screens show for `Cc1cc(SCc2ccc([N+](=O)[O-])cc2)nc(=O)[nH]1`?
RXFP1 ag: 0%; PTHR1 ag: -6%; TCR act: -7%; TSHR antagonist: -138*; RXFP1 antagonist: -12

What do the screens show for `CCn1c2ccccc2c2cc(CN3CCN(Cc4cc(OC)c(O)c(OC)c4)CC3)ccc21`?
RXFP1 ag: 3%; PTHR1 ag: -13%; RXFP1 antagonist: -67*

How did Nc1nc(N)c(S(=O)(=O)c2ccccc2)c(Nc2ccc(F)cc2)n1 do in these assays?
RXFP1 ag: 1%; PTHR1 ag: -10%

Results for CN(C(=O)CSc1nnc(COc2ccccc2)o1)c1ccccc1 ?
RXFP1 ag: 0%; PTHR1 ag: inactive; RXFP1 antagonist: 0

How did Nc1ccc(C(=O)N2CC3CC(CN(Cc4ccccc4)C3)C2)cc1 do in these assays?
RXFP1 antagonist: 7

How did Cc1cccc(N2CCN(C(=O)c3cc4c(=O)n(C)c5ccccc5c4n3C)CC2C)c1 (centres undefined) do in these assays?
RXFP1 ag: -1%; PTHR1 ag: -15%; NPSR antag: inconclusive; TCR act: 12%; TSHR antagonist: -19; RXFP1 antagonist: -77*

What do the screens show for `Cc1ccc(/C=C2\SC(=S)N(Cc3ccccc3)C2=O)o1`?
RXFP1 ag: 1%; PTHR1 ag: -23%[57.5 µM]; NPSR antag: -11%[46.1 µM]; TCR act: -4%; TSHR antagonist: 1; RXFP1 antagonist: 10

What do the screens show for `CCOc1ccccc1NC(=O)C(=O)NCCc1sc2nc(-c3ccc(OC)cc3)nn2c1C`?
RXFP1 ag: 0%; PTHR1 ag: -22%; RXFP1 antagonist: 2

What do the screens show for `CCCCCCOc1ccc(C2C(=O)N(C3CCCCC3)CC(=O)N2CCC)cc1` (centres undefined)?
RXFP1 ag: 0%; PTHR1 ag: -32%; RXFP1 antagonist: -69*

What do the screens show for `COc1ccc(CN2COc3ccc4c(oc(=O)c5ccccc54)c3C2)cc1OC`?
RXFP1 ag: inconclusive; PTHR1 ag: -18%; RXFP1 antagonist: -1

How did CCCc1c(C)c2ccc(O)c(CN3CCN(c4ccc(F)cc4)CC3)c2oc1=O do in these assays?
RXFP1 ag: 0%; PTHR1 ag: -36%; RXFP1 antagonist: -14

How did O=c1c(C(c2ccccc2)c2c(O)sc3ccccc3c2=O)c(O)sc2ccccc12 do in these assays?
RXFP1 ag: 16%; PTHR1 ag: inactive; NPSR antag: 10µM*; TCR act: -2%; TSHR antagonist: inconclusive; RXFP1 antagonist: -7

What do the screens show for `O=C(Nc1ncc(Cc2ccccc2Cl)s1)C1=NCCN1`?
RXFP1 ag: 1%; PTHR1 ag: inactive; NPSR antag: 25%; TCR act: -5%[46.1 µM]; TSHR antagonist: -15; RXFP1 antagonist: -10

Results for O=C1NC(=S)S/C1=C\C=C\c1ccc([N+](=O)[O-])o1 ?
RXFP1 ag: -1%; PTHR1 ag: -27%; NPSR antag: 7.9µM*; TCR act: -2%; TSHR antagonist: -46; RXFP1 antagonist: 0

What do the screens show for `COc1ccc(NS(=O)(=O)c2cc([N+](=O)[O-])ccc2N/N=C/c2c(C)[nH]c3ccccc23)cc1`?
PTHR1 ag: -21%; TCR act: -3%; RXFP1 antagonist: -9

How did C#CCOCCOCCOCCNc1nc(N2CCN(C(=O)CCCCCCCCCCNC(=O)Cn3cc(C[C@@H](C)O)nn3)CC2)nc(N2CCN(C(=O)CCCCCCCCCCNC(=O)[C@H](CCCCN)n3cc(C[C@@H](C)CC)nn3)CC2)n1 do in these assays?
RXFP1 ag: 1%; PTHR1 ag: 18µM*; TCR act: 4%; TSHR antagonist: 45

What do the screens show for `CC(NC(=O)CSc1nnc(-c2cccc(S(=O)(=O)N3CCCCC3)c2)o1)C12CC3CC(CC(C3)C1)C2` (centres undefined)?
RXFP1 ag: 1%; PTHR1 ag: -23%[57.5 µM]; NPSR antag: 10µM*; TCR act: 0%; TSHR antagonist: -5; RXFP1 antagonist: 1

What do the screens show for `Cn1c(=O)c([N+](=O)[O-])c(Cl)c2ccccc21`?
RXFP1 ag: 2%; PTHR1 ag: -29%; NPSR antag: inconclusive; TCR act: -7%; TSHR antagonist: -83*; RXFP1 antagonist: -80*

How did CCN(CCCNC(=O)c1cc2cc3cc(C)ccc3nc2s1)c1cccc(C)c1 do in these assays?
RXFP1 ag: -2%; PTHR1 ag: -6%; RXFP1 antagonist: -3

How did COc1ccc(-n2ncc(C(=O)N3CCN(c4ccccn4)CC3)c2C2CCN(C(=O)OC(C)(C)C)CC2)cc1 do in these assays?
RXFP1 ag: 1%; PTHR1 ag: inactive; RXFP1 antagonist: -2

How did COC(=O)c1ccccc1NC(=O)CCS(=O)(=O)c1nc(-c2ccc3c(c2)OCO3)cc(C(F)(F)F)n1 do in these assays?
RXFP1 ag: 11%; PTHR1 ag: -21%; RXFP1 antagonist: -63*

How did O=C(NCCCCc1ccccc1)c1nn(-c2ccccc2F)nc1CO do in these assays?
RXFP1 ag: -5%; PTHR1 ag: -1%; RXFP1 antagonist: -66*
